Measurements reported in PubChem BioAssay AID624415 (National Center for Advancing Translational Sciences (NCATS), 2012).
The campaign covered roughly 390,000 compounds. About 60 (0.02%) were called active. This excerpt belongs to a sample that is enriched for actives. A number with no mark means an inactive call. No stated cut-off is given here; in the data, active means activity change below about -50%; inconclusive means between about -30% and that limit; inactive means weaker than that.

molecular target: Mucolipin-1 (Homo sapiens) (UniProt Q9GZU1); assay: qHTS for Inhibitors of the Human Mucolipin Transient Receptor Potential 1 (TRPML1); conditions: TRPML1-inducible cells, Ca2+ dye fluorescence, FDSS; hits give low values; inhibition of EC80 agonist-evoked calcium signal;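 further: stimulus is agonist 54-4 at its EC80 concentration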
Sequence (Q9GZU1 whole entry, looked up, the tested form may be a part): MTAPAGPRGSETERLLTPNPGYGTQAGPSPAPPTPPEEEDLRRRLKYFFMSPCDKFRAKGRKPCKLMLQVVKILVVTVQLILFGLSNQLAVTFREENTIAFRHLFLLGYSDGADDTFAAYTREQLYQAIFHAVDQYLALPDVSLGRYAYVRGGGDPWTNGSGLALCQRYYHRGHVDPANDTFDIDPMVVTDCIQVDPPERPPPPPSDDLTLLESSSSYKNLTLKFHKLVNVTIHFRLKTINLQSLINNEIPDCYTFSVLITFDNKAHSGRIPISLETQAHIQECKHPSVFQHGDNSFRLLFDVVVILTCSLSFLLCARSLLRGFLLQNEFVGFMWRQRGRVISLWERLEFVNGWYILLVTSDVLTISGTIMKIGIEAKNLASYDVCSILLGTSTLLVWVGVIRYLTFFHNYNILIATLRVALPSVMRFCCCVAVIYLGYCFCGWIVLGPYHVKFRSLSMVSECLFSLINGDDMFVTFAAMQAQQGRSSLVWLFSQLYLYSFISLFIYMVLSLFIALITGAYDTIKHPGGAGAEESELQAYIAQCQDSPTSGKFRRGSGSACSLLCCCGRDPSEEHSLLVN
Excerpt: Mutations of human Mucolipin transient receptor potential 1 (TRPML1) cause type IV mucolipidosis (ML4), a devastating neurodegenerative disease in young children. […] Currently, there is no treatment for ML4. […] Under physiological conditions, TRPMLs regulate membrane trafficking by transducing information about PI(3,5)P2 levels into changes in juxtaorganellar Ca2+, thereby triggering membrane fusion/fission events in the late endocytic pathways (endolysosomal trafficking). In addition, TRPML1 mediates release of Fe2+ from late endosomes and lysosomes, which is essential for cellular iron metabolism. Thus, impaired ion (Ca2+ and Fe2+) homeostasis underlies lysosomal dysfunction and ML4 phenotypes. In ML4 cells, the problem is twofold. First, defective Ca2+-dependent membrane trafficking due to TRPML1-deficiency causes accumulation of lipids and other bio-materials in the lysosome. The second strike comes from the lysosomal iron overload (due to impairment of TRPML1's Fe2+ conductivity), which converts the accumulated materials into the nondegradable (resistant to lysosomal degradation) lipofuscin (also called aging pigment) in the lysosome. Lipofuscin accumulation dramatically compromises the functions of lysosomes.
Niemann-Pick type C (NPC) disease is another lysosome storage disease (LSD) with severe neurodegeneration during the childhood. Currently, there is no cure for NPC. […] Thus, TRPML1 is likely to be an essential regulator of lysosome ion homeostasis. We specifically hypothesize that stimulating TRPML1's Fe2+/Ca2+ channel activity in the lysosome using synthetic agonists can alleviate neurodegeneration associated with ML4 or NPC.
To this end, a high throughput screen was developed in a miniaturized format to screen against the Molecular Libraries Small Molecule Repository (MLSMR) to find small molecules that act either as inhibitors or agonist against the TRPML1 channel.
NIH Chemical Genomics Center [NCGC]
NIH Molecular Libraries Probe Centers Network [MLPCN]
Assay Submitter (PI): Haoxing Xu, University of Michigan Ann Arbor
TRPML1-DL cells are dissociated from flasks, counted and, brought up to a density of 500,000 cells per mL of media containing a 1X Tet inducer. Using a Multidrop Combi, 3 uL of this cell solution is dispensed to each well of a 1536 TC treated, black, clear bottom hi base plate for a final cell density of 1,500 cells per well. The assay plates are incubated overnight (approximately 16 hours) at 37 degrees C and 5% CO2. Using a Multidrop Combi, 2 uL of ABD Ca8 no wash dye plus quencher is added to each well. The assay plates incubate at room temperature in the dark for 45-90 minutes. The assay plate is read on the FDSS using the following protocol: 10 second baseline read, 23 nL of compounds and controls are added using 1536 pintool, agonist read for 110 seconds, 1 uL EC80 addition (4 uM final 54-4 diluted in media), antagonist read for 110 seconds.
On the % scale 0 is the no-effect control and ±100 the full control effect.

**Q.** For `Cc1ccccc1CNC(=O)CSc1nnc(C)c2c(C)n(-c3ccccc3)nc12`, which activity change, negative = inhibition is on record?
**A.** Its activity change, negative = inhibition is 2.86%.

**Q.** `Cc1ccc(-c2cnc(C3CC3)o2)cc1S(=O)(=O)Nc1cccc(C)c1C` was tested. Which activity change, negative = inhibition did it give?
**A.** Its activity change, negative = inhibition is 5.77%.

**Q.** For `Cc1cc(NC(=O)c2ccc(-c3ccc(Cl)cc3)o2)cc(-c2nc3ncccc3o2)c1O`, which activity change, negative = inhibition is on record?
**A.** Its activity change, negative = inhibition is -5.56%.

**Q.** How did the activity change, negative = inhibition turn out when `COC(=O)CCc1ccccc1S(=O)(=O)N(CCC(=O)OC)Cc1ccccc1` was run?
**A.** Its activity change, negative = inhibition is -2.45%.

**Q.** How did the activity change, negative = inhibition turn out when `COc1cc(OC)cc(-c2nc3nc(C)c(CCC(=O)Nc4ccccc4)c(C)n3n2)c1` was run?
**A.** The activity change, negative = inhibition was -13.4%.

**Q.** How did the activity change, negative = inhibition turn out when `CCCCNC(=O)CSc1nc2cc3c(cc2c(=O)n1CCCCCC(=O)NCc1ccc2c(c1)OCO2)OCO3` was run?
**A.** Its activity change, negative = inhibition is 22.7%.

**Q.** For `COC(=O)c1scc(-c2ccc(C)cc2)c1S(=O)(=O)Nc1cc(Cl)c(OC)cc1OC`, which activity change, negative = inhibition is on record?
**A.** The activity change, negative = inhibition was 37.6%.

**Q.** With `O=C(Nc1ccc(Br)cc1)c1cc2nc(-c3ccccc3)cc(-c3ccccc3)n2n1` as the compound, how does the activity change, negative = inhibition read?
**A.** Its activity change, negative = inhibition is 63.6%.

**Q.** How did the activity change, negative = inhibition turn out when `CCC1=Nc2cc(C(=O)NCC(C)c3ccccc3)ccc2Sc2ccc(C)cc21` (configuration not stated) was run?
**A.** Its activity change, negative = inhibition is 12%.

**Q.** Which activity change, negative = inhibition does the source give for `Cc1ccc(Cl)cc1-n1ncc2c(N3CCC(C(N)=O)CC3)ncnc21` here?
**A.** The activity change, negative = inhibition was 0.447%.

**Q.** Which activity change, negative = inhibition does the source give for `COC(=O)CC1Oc2ccccc2-n2cc(-c3ccccc3)nc21` (configuration not stated) here?
**A.** The activity change, negative = inhibition was 4.04%.

**Q.** Which activity change, negative = inhibition does the source give for `Cc1cc(F)ccc1NC1(c2ccccc2)C(=O)c2ccccc2C1=O` here?
**A.** The activity change, negative = inhibition was 2.11%.

**Q.** `COc1ccc(NC(=O)CSc2nc3ccccc3n2CC(=O)N2CCCCC2C)cc1` (configuration not stated) was tested. Which activity change, negative = inhibition did it give?
**A.** The activity change, negative = inhibition was 9.59%.

**Q.** For `COc1cccc2cc(-c3nc(Cl)c4c5c(sc4n3)CC(C)CC5)c(=O)oc12` (configuration not stated), which activity change, negative = inhibition is on record?
**A.** The activity change, negative = inhibition was -7.72%.

**Q.** How did the activity change, negative = inhibition turn out when `O=C1CN(Cc2ccccc2)S(=O)(=O)c2ccccc21` was run?
**A.** Its activity change, negative = inhibition is 2.64%.

**Q.** `COc1ccc(Cl)cc1S(=O)(=O)Nc1cccc(C(=O)O)c1` was tested. Which activity change, negative = inhibition did it give?
**A.** The activity change, negative = inhibition was -0.499%.

**Q.** How did the activity change, negative = inhibition turn out when `COc1ccc2ncc3c(-c4ccc(C)c(C)c4)nn(CC(=O)NC4CCCC4)c3c2c1` was run?
**A.** The activity change, negative = inhibition was 6.38%.

**Q.** Which activity change, negative = inhibition does the source give for `CC(=O)N1CCCc2cc(S(=O)(=O)Nc3ccc(Cl)cc3F)ccc21` here?
**A.** Its activity change, negative = inhibition is 0.189%.

**Q.** With `Cc1ccc(Cl)cc1NC(=O)CSc1nccn1C` as the compound, how does the activity change, negative = inhibition read?
**A.** Its activity change, negative = inhibition is 0.294%.

**Q.** With `CC(=O)Nc1ccc2nc(SCCOc3cc(C)cc(C)c3)sc2c1` as the compound, how does the activity change, negative = inhibition read?
**A.** The activity change, negative = inhibition was -12.9%.

**Q.** With `COC(=O)c1ccccc1NC(=O)Cn1c(=O)n(-c2cccc(C(F)(F)F)c2)c(=O)c2c(C)c(C)sc21` as the compound, how does the activity change, negative = inhibition read?
**A.** Its activity change, negative = inhibition is -25.8%.

**Q.** With `Cc1ccc(CNC(=O)C2(C(F)(F)F)C/C(=C\CCO)CCCO2)o1` (configuration not stated) as the compound, how does the activity change, negative = inhibition read?
**A.** The activity change, negative = inhibition was -4.32%.

**Q.** Which activity change, negative = inhibition does the source give for `COC(=O)c1cccc(NS(C)(=O)=O)c1` here?
**A.** The activity change, negative = inhibition was -60.5% (active).

**Q.** Which activity change, negative = inhibition does the source give for `CN1CCN(C2(CNC(=O)COc3ccc(C(C)(C)C)cc3)CCCCC2)CC1` here?
**A.** The activity change, negative = inhibition was 16.1%.

**Q.** `COc1cc(NC(=O)Cn2nc(-c3ccc(C)c(C)c3)ccc2=O)cc(OC)c1` was tested. Which activity change, negative = inhibition did it give?
**A.** The activity change, negative = inhibition was -17.3%.

**Q.** `CC(=O)Nc1ccc(NC(=O)c2cc3sccc3n2Cc2ccc(F)cc2)cc1` was tested. Which activity change, negative = inhibition did it give?
**A.** The activity change, negative = inhibition was 8.5%.

**Q.** `C=C1CCN(C(CC(C)C)C(=O)N2CCOCC2)S(=O)(=O)c2ccccc21` (configuration not stated) was tested. Which activity change, negative = inhibition did it give?
**A.** Its activity change, negative = inhibition is -14.1%.

**Q.** Which activity change, negative = inhibition does the source give for `CC1=C(C(=O)OCc2ccc(C)cc2)C(c2ccccc2Cl)CC(=O)N1` (configuration not stated) here?
**A.** The activity change, negative = inhibition was 31.3%.

**Q.** With `CCc1cc2c(-c3ccccc3)cc(=O)oc2c2c1OCN(Cc1ccc(C)cc1)C2` as the compound, how does the activity change, negative = inhibition read?
**A.** The activity change, negative = inhibition was -21.9%.

**Q.** Which activity change, negative = inhibition does the source give for `Oc1ccc(Cl)cc1C1C=C(c2ccc3c(c2)OCO3)NC(c2c(F)cccc2Cl)N1` (configuration not stated) here?
**A.** The activity change, negative = inhibition was -4.64%.

**Q.** Which activity change, negative = inhibition does the source give for `Cc1cccc(N2CCN(C(=O)c3cnc(N4CCCC4)nc3C)CC2)c1C` here?
**A.** The activity change, negative = inhibition was 12.6%.

**Q.** Which activity change, negative = inhibition does the source give for `COc1cccc(CNC(=O)c2cc(=O)[nH]c3ccc(S(=O)(=O)N4CCCCC4)cc23)c1` here?
**A.** Its activity change, negative = inhibition is -1.14%.

**Q.** `CCN(CCCNC(=O)c1cc2c(=O)n(CC)c3ccccc3c2s1)Cc1ccccc1` was tested. Which activity change, negative = inhibition did it give?
**A.** The activity change, negative = inhibition was 14.6%.

**Q.** With `COc1ccc(S(=O)(=O)c2c(Nc3cccc(Cl)c3)sc(C(=O)c3ccccc3)c2N)cc1` as the compound, how does the activity change, negative = inhibition read?
**A.** The activity change, negative = inhibition was 17%.

**Q.** For `Cc1cccc(C(=O)Nc2ccc(-c3nc4ncccc4o3)cc2C)c1`, which activity change, negative = inhibition is on record?
**A.** Its activity change, negative = inhibition is -6.3%.

**Q.** Which activity change, negative = inhibition does the source give for `COc1ccc2c(c1)Cc1sc(NC(=O)c3ccccc3Br)nc1-2` here?
**A.** Its activity change, negative = inhibition is -10.7%.

**Q.** With `Cc1cc(C)cc(OCC(=O)Nc2c(C(=O)c3ccccc3)oc3ccccc23)c1` as the compound, how does the activity change, negative = inhibition read?
**A.** The activity change, negative = inhibition was -3.38%.

**Q.** Which activity change, negative = inhibition does the source give for `CCN(CC)c1nn2c(=O)c(C(=O)NCCc3ccccc3)cnc2s1` here?
**A.** Its activity change, negative = inhibition is 26.2%.

**Q.** `Cc1cc(O)c(C(c2ccccc2)N2CCN(c3ccccc3F)CC2)c(=O)n1Cc1ccco1` (configuration not stated) was tested. Which activity change, negative = inhibition did it give?
**A.** The activity change, negative = inhibition was 19%.

**Q.** For `CCc1nnc(SCc2nc(-c3cccc(C)c3)oc2C)c2cc3sc(C)cc3n12`, which activity change, negative = inhibition is on record?
**A.** The activity change, negative = inhibition was -4.34%.

**Q.** How did the activity change, negative = inhibition turn out when `CCN(CC)CCNC(=O)Cn1ncc2c3ccccc3n(Cc3ccccc3C)c2c1=O` was run?
**A.** Its activity change, negative = inhibition is 1.87%.

**Q.** How did the activity change, negative = inhibition turn out when `CCCS(=O)(=O)c1c(Nc2ccccc2C)sc(C(=O)c2ccccc2)c1N` was run?
**A.** Its activity change, negative = inhibition is 6.08%.
